Data published in ChEMBL document CHEMBL4513216, “Probing the Open Global Health Chemical Diversity Library for Multistage-Active Starting Points for Next-Generation Antimalarials” (ACS Infect Dis, 2020).
Out of some 69,000 compounds screened, about 8,600 (12%) showed an effect of 50% or more. This excerpt belongs to a sample that is enriched for strong results.

test system: Plasmodium berghei; experiment: Screen against P. berghei liver stage (PbLuc), transformed with Luciferase, at 10uM; type: functional, HepG2; details: tested at 10 uM

| Structure (SMILES) | INHIBITION [%] |
| --- | --- |
| O=C(c1ccccc1-c1ccccc1)N1CCOC2(CNCCOC2)C1 (configuration not stated) | -16.5 |
| O=C1CC2(CCN(Cc3ncc[nH]3)CC2)CN1Cc1ccc(Cl)cc1 | 12.4 |
| Cn1ccc(CN2CCCC23CCN(Cc2ccccc2F)CC3)n1 | 53 |
| CC(=O)NCCNC(=O)c1sccc1Br | 28.5 |
| CN(C)c1nccc(N(C)Cc2ncnn2C)n1 | 32 |
| c1ccc(-n2ccc(CN3CCCC3Cn3cncn3)n2)cc1 (configuration not stated) | 9.64 |
| Cc1cnn(CCNc2nc(C)cc(N(C)C)n2)c1 | 21.5 |
| Cc1cc(CN2CCC(C3CCN(CCc4ccccc4)CC3)C2)[nH]n1 (configuration not stated) | 9.63 |
| CSc1ncc(CN(C)C(C)c2cccnc2)cn1 (configuration not stated) | -1.33 |
| O=C(CN1CCN(C(=O)c2sccc2C2CC2)CC1)NC1CC1 | 31.8 |
| CN(Cc1ccc(-n2cccn2)cc1)Cc1cnc(N(C)C)nc1 | 37.4 |
| c1cc(-c2nnc(C3(c4ccc5c(c4)OCO5)CCOCC3)o2)ccn1 | 40.7 |
| CC(C)c1cc(C(=O)N2CCN(c3ccncc3)CC2)n(C)n1 | -106 |
| O=C(Cc1ccc(F)cc1)NCc1ccc(C(=O)O)o1 | 1.62 |
| Cc1nc(N)cc(C2CCN2CCC(N)=O)n1 (configuration not stated) | -4.87 |
| NS(=O)(=O)c1ccc(NCc2ccccc2)cc1C(F)(F)F | 77.7 |

| Structure (SMILES) | INHIBITION [%] |
| --- | --- |
| O=C(O)c1ccn(-c2ccccc2NC(=O)c2ccccc2Cl)n1 | 4.1 |
| Cc1nc(SCC(=O)Nc2ccc(C(N)=O)cc2)c(C#N)c(C)c1C | 48.7 |
| O=C(O)c1cc2c(nc1-c1ccncc1)CCN(C1CCOC1)CC2 (configuration not stated) | -28.2 |
| CS(=O)(=O)CCOc1nc(-c2ccccc2Cl)no1 | -3.94 |
| NC(=O)C1CN(C(=O)Nc2ccccc2-c2cccs2)CCO1 (configuration not stated) | 57.2 |
| CCN(C)C1COC2(CCN(C(=O)c3ccc(Cl)cc3)CC2)C1 (configuration not stated) | 70.3 |
| CC(=O)N1CCN(c2ccnc3c(F)cc(Br)cc23)CC1 | 40.6 |
| CC(C)[C@H](NS(C)(=O)=O)C(=O)NCc1cc(-c2ccco2)n[nH]1 | 23.4 |
| O=C(Cc1ccsc1)N1CCN(CC2CC2)c2ncccc2C1 | 29.4 |
| CCOCC1c2c(ncn2C(C)C)CCN1C(=O)CC (configuration not stated) | 29.8 |
| Cc1ccc(-n2nnc(C(=O)NCC3(CO)CC3)c2C2CC2)cc1 | 33.3 |
| CC1CN(c2ncccc2C(=O)Nc2cccc3c2CCCC3)CCN1 (configuration not stated) | -63.6 |
| Cc1ccc(CC(=O)N(C)CC2(O)CCCN(c3ccccn3)C2)s1 (configuration not stated) | -2.11 |
| CN(C)C(=O)N1CCn2c(Cn3cccn3)cnc2C1 | 62.5 |
| CCc1nc2n(n1)CC(Nc1cc(C)nc3ncnn13)CC2 (configuration not stated) | 3.95 |
| c1cnn(CC2CCCN2c2ncnc3sccc23)c1 (configuration not stated) | 79.7 |
